# The whole screen tested about 5,500 compounds, of which about 2,000 (36%) were called active. Inconclusive results (about 18%) are left out. The list shows a part of the results. Unmarked numbers belong to inactive results. No stated cut-off is given here; in the data, active means normalized growth mostly below about 0.91 (no sharp cut-off); inconclusive means no clear call, values can overlap the other calls; inactive means mostly above about 0.92.
# Assay: chemical genetic growth profiling, strain panel (AID 1159580);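 further: tested at 20 µM; growth read once vehicle control cultures reached saturation at 30 °C; 1 = growth at the plate median or of vehicle wells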
# Conditions: growth OD
# [1] = S. cerevisiae deletion strains, locus YBR229C, strain ROT2, stronger effect = lower value
# [2] = S. cerevisiae deletion strains, locus YDL101C, strain DUN1, stronger effect = lower value
# [3] = S. cerevisiae deletion strains, locus YDR150W, strain NUM1, stronger effect = lower value
# [4] = S. cerevisiae deletion strains, locus YEL061C, strain CIN8, stronger effect = lower value
# [5] = S. cerevisiae deletion strains, locus YHR030C, strain SLT2, stronger effect = lower value
# [6] = S. cerevisiae deletion strains, locus YJR043C, strain POL32, stronger effect = lower value
# [7] = S. cerevisiae deletion strains, locus YLR039C, strain RIC1, stronger effect = lower value
# [8] = S. cerevisiae deletion strains, locus YLR262C, strain YPT6, stronger effect = lower value
# [9] = S. cerevisiae deletion strains, locus YMR263W, strain SAP30, stronger effect = lower value
# [10] = S. cerevisiae deletion strains, locus YMR307W, strain GAS1, stronger effect = lower value
# [11] = S. cerevisiae deletion strains, locus YPL055C, strain LGE1, stronger effect = lower value
compound,measurement,setting,value
Cc1cc(I)c(C)cc1I,normalized growth,"S. cerevisiae deletion strains, locus YAL013W, strain DEP1, stronger effect = lower value",1.01
same,normalized growth,[1],0.989
same,normalized growth,"S. cerevisiae deletion strains, locus YCL061C, strain MRC1, stronger effect = lower value",0.994
same,normalized growth,[2],1.02
same,normalized growth,"S. cerevisiae deletion strains, locus YDL134C, strain PPH21, stronger effect = lower value",0.986
same,normalized growth,[3],1.04
same,normalized growth,[4],0.966
same,normalized growth,"S. cerevisiae deletion strains, locus YGR078C, strain PAC10, stronger effect = lower value",1
same,normalized growth,[5],0.805
same,normalized growth,"S. cerevisiae deletion strains, locus YHR087W, strain rtc3, stronger effect = lower value",0.979
same,normalized growth,[6],0.994
same,normalized growth,"S. cerevisiae deletion strains, locus YJR075W, strain HOC1, stronger effect = lower value",0.976
same,normalized growth,[7],0.955
same,normalized growth,"S. cerevisiae deletion strains, locus YLR058C, strain SHM2 (second series), stronger effect = lower value",0.992
same,normalized growth,"S. cerevisiae deletion strains, locus YLR085C, strain ARP6, stronger effect = lower value",0.953
same,normalized growth,[8],0.872
same,normalized growth,"S. cerevisiae deletion strains, locus YML094W, strain GIM5, stronger effect = lower value",0.95
same,normalized growth,"S. cerevisiae deletion strains, locus YMR219W, strain ESC1, stronger effect = lower value",1
same,normalized growth,[9],0.976
same,normalized growth,[10],0.7
same,normalized growth,"S. cerevisiae deletion strains, locus YNL153C, strain GIM3, stronger effect = lower value",0.984
same,normalized growth,"S. cerevisiae deletion strains, locus YNL298W, strain CLA4 (second series), stronger effect = lower value",0.935
same,normalized growth,"S. cerevisiae deletion strains, locus YNL322C, strain KRE1, stronger effect = lower value",1
same,normalized growth,"S. cerevisiae deletion strains, locus YNR030W, strain Alg12, stronger effect = lower value",0.943
same,normalized growth,[11],0.966
same,normalized growth,"S. cerevisiae deletion strains, locus YPL241C, strain CIN2, stronger effect = lower value",0.978
same,normalized growth,"S. cerevisiae deletion strains, locus YPR135W, strain CTF4, stronger effect = lower value",0.925
CCC/C=C1\OC(=O)C2=C1CCC=C2,normalized growth,"S. cerevisiae deletion strains, locus YBR021W, strain FUR4, stronger effect = lower value",0.967
same,normalized growth,[1],1.01
same,normalized growth,"S. cerevisiae deletion strains, locus YCL029C, strain bik1, stronger effect = lower value",0.978
same,normalized growth,"S. cerevisiae deletion strains, locus YDL035C, strain GPR1, stronger effect = lower value",0.952
same,normalized growth,"S. cerevisiae deletion strains, locus YDL074C, strain BRE1, stronger effect = lower value",0.945
same,normalized growth,[2],0.984
same,normalized growth,"S. cerevisiae deletion strains, locus YDL185W, strain tfp1, stronger effect = lower value",0.986
same,normalized growth,"S. cerevisiae deletion strains, locus YDL192W, strain arf1, stronger effect = lower value",0.972
same,normalized growth,"S. cerevisiae deletion strains, locus YDR101C, strain arx1, stronger effect = lower value",0.949
same,normalized growth,[3],1.02
same,normalized growth,"S. cerevisiae deletion strains, locus YDR162C, strain NBP2, stronger effect = lower value",0.993
same,normalized growth,"S. cerevisiae deletion strains, locus YDR318W, strain mcm21, stronger effect = lower value",0.998
same,normalized growth,"S. cerevisiae deletion strains, locus YDR388W, stronger effect = lower value",0.978
same,normalized growth,"S. cerevisiae deletion strains, locus YDR502C, strain sam2, stronger effect = lower value",0.957
same,normalized growth,[4],1
same,normalized growth,"S. cerevisiae deletion strains, locus YER110C, stronger effect = lower value",0.971
same,normalized growth,"S. cerevisiae deletion strains, locus YER155C, strain BEM2, stronger effect = lower value",1.03
same,normalized growth,"S. cerevisiae deletion strains, locus YER167W, strain BCK2, stronger effect = lower value",0.998
same,normalized growth,"S. cerevisiae deletion strains, locus YGL078C, strain dbp3, stronger effect = lower value",0.963
same,normalized growth,"S. cerevisiae deletion strains, locus YGL086W, strain mad1, stronger effect = lower value",0.929 (active)
same,normalized growth,"S. cerevisiae deletion strains, locus YGL248W, strain PDE1, stronger effect = lower value",0.975
same,normalized growth,"S. cerevisiae deletion strains, locus YGR135W, strain pre9, stronger effect = lower value",0.965
same,normalized growth,"S. cerevisiae deletion strains, locus YGR252W, strain gcn5, stronger effect = lower value",0.974
same,normalized growth,[5],1.02
same,normalized growth,"S. cerevisiae deletion strains, locus YHR079C, strain IRE1 (second series), stronger effect = lower value",0.987
same,normalized growth,"S. cerevisiae deletion strains, locus YHR094C, strain hxt1, stronger effect = lower value",0.982
same,normalized growth,"S. cerevisiae deletion strains, locus YHR129C, strain ARP1, stronger effect = lower value",0.989
same,normalized growth,"S. cerevisiae deletion strains, locus YHR200W, strain rpn10, stronger effect = lower value",0.986
same,normalized growth,"S. cerevisiae deletion strains, locus YIL066C, strain RNR3, stronger effect = lower value",0.97
same,normalized growth,"S. cerevisiae deletion strains, locus YIL073C, strain SPO22, stronger effect = lower value",0.93
same,normalized growth,"S. cerevisiae deletion strains, locus YIL125W, strain kgd1, stronger effect = lower value",0.973
same,normalized growth,"S. cerevisiae deletion strains, locus YIR030C, strain dcg1, stronger effect = lower value",0.988
same,normalized growth,"S. cerevisiae deletion strains, locus YJL095W, strain BCK1, stronger effect = lower value",0.968
same,normalized growth,"S. cerevisiae deletion strains, locus YJL134W, strain LCB3, stronger effect = lower value",1.01
same,normalized growth,"S. cerevisiae deletion strains, locus YJL168C, strain set2, stronger effect = lower value",0.986
same,normalized growth,"S. cerevisiae deletion strains, locus YJL187C, strain SWE1 (second series), stronger effect = lower value",0.99
same,normalized growth,[6],0.956
same,normalized growth,"S. cerevisiae deletion strains, locus YKL009W, strain mrt4, stronger effect = lower value",0.868 (active)
same,normalized growth,"S. cerevisiae deletion strains, locus YKL068W, stronger effect = lower value",0.994
same,normalized growth,"S. cerevisiae deletion strains, locus YKL085W, strain MDH1 (second series), stronger effect = lower value",0.958
same,normalized growth,"S. cerevisiae deletion strains, locus YKL085W, strain MDH1, stronger effect = lower value",0.958
same,normalized growth,"S. cerevisiae deletion strains, locus YKR001C, strain vps1, stronger effect = lower value",0.963
same,normalized growth,[7],0.848
same,normalized growth,"S. cerevisiae deletion strains, locus YLR058C, strain SHM2, stronger effect = lower value",1
same,normalized growth,"S. cerevisiae deletion strains, locus YLR102C, strain apc9, stronger effect = lower value",0.988
same,normalized growth,[8],0.816
same,normalized growth,"S. cerevisiae deletion strains, locus YLR268W, strain sec22, stronger effect = lower value",0.953
same,normalized growth,"S. cerevisiae deletion strains, locus YLR330W, strain CHS5, stronger effect = lower value",1.01
same,normalized growth,"S. cerevisiae deletion strains, locus YLR342W, strain FKS1 (second series), stronger effect = lower value",0.97
same,normalized growth,"S. cerevisiae deletion strains, locus YLR371W, strain rom2, stronger effect = lower value",0.998
same,normalized growth,"S. cerevisiae deletion strains, locus YLR418C, strain cdc73, stronger effect = lower value",0.959
same,normalized growth,"S. cerevisiae deletion strains, locus YML016C, strain PPZ1, stronger effect = lower value",1
same,normalized growth,"S. cerevisiae deletion strains, locus YML032C, strain rad52, stronger effect = lower value",1
same,normalized growth,"S. cerevisiae deletion strains, locus YML124C, strain tub3, stronger effect = lower value",0.987
same,normalized growth,"S. cerevisiae deletion strains, locus YMR078C, strain ctf18, stronger effect = lower value",0.959
same,normalized growth,"S. cerevisiae deletion strains, locus YMR223W, strain ubp8, stronger effect = lower value",0.979
same,normalized growth,[9],1
same,normalized growth,[10],1.02
same,normalized growth,"S. cerevisiae deletion strains, locus YNL067W, strain RPL9B, stronger effect = lower value",0.965
same,normalized growth,"S. cerevisiae deletion strains, locus YNL233W, strain BNI4, stronger effect = lower value",0.992
same,normalized growth,"S. cerevisiae deletion strains, locus YNL250W, strain rad50, stronger effect = lower value",1.01
same,normalized growth,"S. cerevisiae deletion strains, locus YNL271C, strain bni1, stronger effect = lower value",0.971
same,normalized growth,"S. cerevisiae deletion strains, locus YNL298W, strain CLA4, stronger effect = lower value",0.959
same,normalized growth,"S. cerevisiae deletion strains, locus YNL307C, strain MCK1, stronger effect = lower value",0.969
same,normalized growth,"S. cerevisiae deletion strains, locus YNR052C, strain pop2, stronger effect = lower value",1.01
same,normalized growth,"S. cerevisiae deletion strains, locus YOL012C, strain htz1",1.31
same,normalized growth,"S. cerevisiae deletion strains, locus YOL147C, strain pex11, stronger effect = lower value",0.986
same,normalized growth,"S. cerevisiae deletion strains, locus YOR061W, strain CKA2, stronger effect = lower value",0.996
same,normalized growth,"S. cerevisiae deletion strains, locus YOR069W, strain VPS5, stronger effect = lower value",0.998
same,normalized growth,"S. cerevisiae deletion strains, locus YOR136W, strain idh2, stronger effect = lower value",0.98
same,normalized growth,"S. cerevisiae deletion strains, locus YOR144C, strain elg1, stronger effect = lower value",0.987
same,normalized growth,"S. cerevisiae deletion strains, locus YOR184W, strain ser1, stronger effect = lower value",0.926
same,normalized growth,"S. cerevisiae deletion strains, locus YOR316C, strain cot1, stronger effect = lower value",0.976
same,normalized growth,[11],0.969
same,normalized growth,"S. cerevisiae deletion strains, locus YPR119W, strain clb2, stronger effect = lower value",0.983
same,normalized growth,"S. cerevisiae deletion strains, locus YPR141C, strain kar3, stronger effect = lower value",0.977
same,normalized growth,"S. cerevisiae deletion strains, locus YPR163C, strain tif3, stronger effect = lower value",0.97
same,normalized growth,"S. cerevisiae deletion strains, locus YPR167C, strain met16, stronger effect = lower value",0.996
same,normalized growth,"S. cerevisiae deletion strains, strain wtn01, stronger effect = lower value",0.965
same,normalized growth,"S. cerevisiae strains, strain wild type, stronger effect = lower value",0.988

# Reference: PubChem BioAssay AID1159580 (chemical genetic matrix, 2015)
